According to PubChem BioAssay AID1159580 (chemical genetic matrix, 2015):
Values joined by “and” are separate entries in the source; they are usually repeats but may differ in a detail not shown here. Equal values may be shown once. Out of some 5,500 compounds screened, about 2,000 (36%) were called active. Another 18% or so got no clear call; they are omitted. Rule as the data show it: active = normalized growth mostly below about 0.91 (no sharp cut-off); inconclusive = no clear call, values can overlap the other calls; inactive = mostly above about 0.92. The list shows a part of the results.

Experiment: chemical genetic growth profiling, strain panel (AID 1159580);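 also: tested at 20 µM; growth read once vehicle control cultures reached saturation at 30 °C; 1 = growth at the plate median or of vehicle wells; lower values mean less growth of the strain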
Details: growth OD

Measured: normalized growth

COc1ccc2[nH]cc(CCN)c2c1
inactive: S. cerevisiae deletion strains, locus YJR043C, strain POL32, stronger effect = lower value 1.02 | S. cerevisiae deletion strains, locus YJR075W, strain HOC1, stronger effect = lower value 0.995 and 0.984 | S. cerevisiae deletion strains, locus YKL009W, strain mrt4, stronger effect = lower value 0.94 | S. cerevisiae deletion strains, locus YKL068W, stronger effect = lower value 0.986 | S. cerevisiae deletion strains, locus YKL085W, strain MDH1 (second series), stronger effect = lower value 0.991 | S. cerevisiae deletion strains, locus YKL085W, strain MDH1, stronger effect = lower value 0.991 | S. cerevisiae deletion strains, locus YKL160W, strain elf1, stronger effect = lower value 1 | S. cerevisiae deletion strains, locus YKL190W, strain CNB1, stronger effect = lower value 0.996 | S. cerevisiae deletion strains, locus YKR001C, strain vps1, stronger effect = lower value 0.987 | S. cerevisiae deletion strains, locus YKR026C, strain gcn3, stronger effect = lower value 0.988 | S. cerevisiae deletion strains, locus YKR091W, strain srl3, stronger effect = lower value 0.996 | S. cerevisiae deletion strains, locus YLL001W, strain dnm1, stronger effect = lower value 1 | S. cerevisiae deletion strains, locus YLL026W, stronger effect = lower value 0.997 | S. cerevisiae deletion strains, locus YLL041C, strain sdh2, stronger effect = lower value 0.991 | S. cerevisiae deletion strains, locus YLR027C, strain aat2, stronger effect = lower value 1 | S. cerevisiae deletion strains, locus YLR039C, strain RIC1, stronger effect = lower value 1.03 | S. cerevisiae deletion strains, locus YLR058C, strain SHM2, stronger effect = lower value 0.97 | S. cerevisiae deletion strains, locus YLR102C, strain apc9, stronger effect = lower value 0.982 | S. cerevisiae deletion strains, locus YLR221C, strain rsa3, stronger effect = lower value 0.969 | S. cerevisiae deletion strains, locus YLR258W, strain gsy2, stronger effect = lower value 0.997 | S. cerevisiae deletion strains, locus YLR262C, strain YPT6 (second series), stronger effect = lower value 0.999 | S. cerevisiae deletion strains, locus YLR262C, strain YPT6, stronger effect = lower value 0.989 | S. cerevisiae deletion strains, locus YLR268W, strain sec22, stronger effect = lower value 1.06 | S. cerevisiae deletion strains, locus YLR320W, strain mms22, stronger effect = lower value 0.965 | S. cerevisiae deletion strains, locus YLR330W, strain CHS5, stronger effect = lower value 0.995 | S. cerevisiae deletion strains, locus YLR342W, strain FKS1 (second series), stronger effect = lower value 0.991 | S. cerevisiae deletion strains, locus YLR342W, strain FKS1, stronger effect = lower value 1.01 | S. cerevisiae deletion strains, locus YLR357W, strain rsc2, stronger effect = lower value 0.991 | S. cerevisiae deletion strains, locus YLR370C, strain arc18, stronger effect = lower value 0.994 | S. cerevisiae deletion strains, locus YLR371W, strain rom2, stronger effect = lower value 0.974 | S. cerevisiae deletion strains, locus YLR384C, strain iki3, stronger effect = lower value 0.999 | S. cerevisiae deletion strains, locus YLR418C, strain cdc73, stronger effect = lower value 0.978 | S. cerevisiae deletion strains, locus YML016C, strain PPZ1, stronger effect = lower value 0.984 | S. cerevisiae deletion strains, locus YML032C, strain rad52, stronger effect = lower value 1 | S. cerevisiae deletion strains, locus YML120C, strain ndi1, stronger effect = lower value 1.01 | S. cerevisiae deletion strains, locus YML124C, strain tub3, stronger effect = lower value 0.984 | S. cerevisiae deletion strains, locus YMR058W, strain fet3, stronger effect = lower value 0.988 | S. cerevisiae deletion strains, locus YMR078C, strain ctf18, stronger effect = lower value 0.99 | S. cerevisiae deletion strains, locus YMR125W, strain sto1, stronger effect = lower value 0.992 | S. cerevisiae deletion strains, locus YMR129W, stronger effect = lower value 0.981 | S. cerevisiae deletion strains, locus YMR205C, strain PFK2, stronger effect = lower value 1.02 | S. cerevisiae deletion strains, locus YMR223W, strain ubp8, stronger effect = lower value 0.957 | S. cerevisiae deletion strains, locus YMR231W, strain pep5, stronger effect = lower value 0.994 | S. cerevisiae deletion strains, locus YMR263W, strain SAP30, stronger effect = lower value 0.981 and 0.985 | S. cerevisiae deletion strains, locus YMR307W, strain GAS1, stronger effect = lower value 0.947 | S. cerevisiae deletion strains, locus YNL067W, strain RPL9B, stronger effect = lower value 1.01 | S. cerevisiae deletion strains, locus YNL071W, strain lat1, stronger effect = lower value 1.01 | S. cerevisiae deletion strains, locus YNL128W, strain TEP1, stronger effect = lower value 0.975 | S. cerevisiae deletion strains, locus YNL153C, strain GIM3, stronger effect = lower value 1 | S. cerevisiae deletion strains, locus YNL175C, strain NOP13, stronger effect = lower value 1 | S. cerevisiae deletion strains, locus YNL197C, strain WHI3, stronger effect = lower value 0.99 | S. cerevisiae deletion strains, locus YNL209W, strain ssb2, stronger effect = lower value 1.01 | S. cerevisiae deletion strains, locus YNL224C, strain SQS1, stronger effect = lower value 0.982 | S. cerevisiae deletion strains, locus YNL233W, strain BNI4, stronger effect = lower value 1 | S. cerevisiae deletion strains, locus YNL248C, strain rpa49, stronger effect = lower value 0.972 | S. cerevisiae deletion strains, locus YNL250W, strain rad50, stronger effect = lower value 0.963 | S. cerevisiae deletion strains, locus YNL271C, strain bni1, stronger effect = lower value 0.996 | S. cerevisiae deletion strains, locus YNL298W, strain CLA4, stronger effect = lower value 0.971 | S. cerevisiae deletion strains, locus YNL307C, strain MCK1, stronger effect = lower value 0.989 | S. cerevisiae deletion strains, locus YNL322C, strain KRE1 (second series), stronger effect = lower value 1 | S. cerevisiae deletion strains, locus YNL322C, strain KRE1, stronger effect = lower value 0.991 and 0.992 | S. cerevisiae deletion strains, locus YNR049C, strain mso1, stronger effect = lower value 0.984 | S. cerevisiae deletion strains, locus YNR052C, strain pop2, stronger effect = lower value 0.976 | S. cerevisiae deletion strains, locus YOL006C, strain TOP1, stronger effect = lower value 1.03 | S. cerevisiae deletion strains, locus YOL012C, strain htz1 0.627 | S. cerevisiae deletion strains, locus YOL147C, strain pex11, stronger effect = lower value 0.987 | S. cerevisiae deletion strains, locus YOR001W, strain rrp6, stronger effect = lower value 0.931 | S. cerevisiae deletion strains, locus YOR061W, strain CKA2, stronger effect = lower value 0.965 | S. cerevisiae deletion strains, locus YOR069W, strain VPS5, stronger effect = lower value 0.983 | S. cerevisiae deletion strains, locus YOR070C, strain gyp1, stronger effect = lower value 0.979 | S. cerevisiae deletion strains, locus YOR080W, strain dia2, stronger effect = lower value 0.991 | S. cerevisiae deletion strains, locus YOR083W, strain WHI5 (second series), stronger effect = lower value 0.99 | S. cerevisiae deletion strains, locus YOR083W, strain WHI5, stronger effect = lower value 1.02 | S. cerevisiae deletion strains, locus YOR106W, strain vam3, stronger effect = lower value 1.02 | S. cerevisiae deletion strains, locus YOR136W, strain idh2, stronger effect = lower value 0.998 | S. cerevisiae deletion strains, locus YOR144C, strain elg1, stronger effect = lower value 0.985 | S. cerevisiae deletion strains, locus YOR184W, strain ser1, stronger effect = lower value 1.01 | S. cerevisiae deletion strains, locus YOR265W, strain rbl2, stronger effect = lower value 0.991 | S. cerevisiae deletion strains, locus YOR270C, strain vph1, stronger effect = lower value 0.957 | S. cerevisiae deletion strains, locus YOR290C, strain snf2, stronger effect = lower value 1.01 | S. cerevisiae deletion strains, locus YOR316C, strain cot1, stronger effect = lower value 0.994 | S. cerevisiae deletion strains, locus YPL051W, strain arl3, stronger effect = lower value 1.01 | S. cerevisiae deletion strains, locus YPL055C, strain LGE1, stronger effect = lower value 0.977 | S. cerevisiae deletion strains, locus YPL078C, strain atp4, stronger effect = lower value 1.02 | S. cerevisiae deletion strains, locus YPL106C, strain sse1, stronger effect = lower value 1.01 | S. cerevisiae deletion strains, locus YPL240C, strain hsp82, stronger effect = lower value 0.995 | S. cerevisiae deletion strains, locus YPL241C, strain CIN2, stronger effect = lower value 0.994 and 1.01 | S. cerevisiae deletion strains, locus YPR119W, strain clb2, stronger effect = lower value 0.989 | S. cerevisiae deletion strains, locus YPR141C, strain kar3, stronger effect = lower value 0.976 | S. cerevisiae deletion strains, locus YPR163C, strain tif3, stronger effect = lower value 0.995 | S. cerevisiae deletion strains, locus YPR167C, strain met16, stronger effect = lower value 0.989 | S. cerevisiae deletion strains, strain wtn01, stronger effect = lower value 1.02 | S. cerevisiae strains, strain wild type, stronger effect = lower value 0.984
